Among all 69,000 compounds or so, about 8,600 (12%) showed an effect of 50% or more. For the sample, strong results were picked, then their nearest neighbours and some compounds at random.
Tested on: Plasmodium berghei
Test: Screen against P. berghei liver stage (PbLuc), transformed with Luciferase, at 10uM
Format: functional, HepG2
Conditions: tested at 10 uM

Row | Compound | INHIBITION [%]
1 | CCC(CO)N(Cc1cccs1)C(=O)Cc1ccncc1 (stereo not given) | 41.4
2 | Cn1cc(NC(=O)N2CCCC2c2cccnc2)ccc1=O (stereo not given) | -72.2
3 | O=C(c1ccco1)N1CCO[C@@H]2CN(CC3CC3)CC[C@@H]2C1 | 85.8
4 | Cc1ccc(C(=O)N2CCC3(CC2)CC(N2CCOCC2)C3)cc1 | 55.7
5 | Cc1[nH]nc(-c2ccc(F)cc2)c1CC(=O)NCC1CCOCC1 | 9.55
6 | CNS(=O)(=O)c1ccc(CNC(=O)N2CCOC(C)C2)cc1 (stereo not given) | 50
7 | O=C(c1cnc(-c2cccnc2)nc1)N1CCC(c2ccncc2)CC1 | 21.8
8 | O=C1[C@@H]2CCN(Cc3ccoc3)C[C@@H]2OCCN1c1ccccc1 | 21.6
9 | CC(=O)N1C[C@@H](c2ccsc2)[C@@H]2CN(CC3CCCCC3)CC[C@@H]21 | 30.8
10 | COc1cccc(CNCc2ccnc(N3CCOCC3)c2)c1OC | 50.5
11 | O=C1CN(CCS(=O)(=O)c2ccc(Cl)cc2)CCN1 | 14
12 | CCN1CCOCC12CCN(C(=O)Cc1cccs1)CC2 | 23.3
13 | C[C@@H]1CN(C2CCN(c3ccccc3F)CC2)C[C@]1(C)O | 47.9
14 | COc1ccc(C[C@H]2CN(C(=O)c3ccncc3)CC[C@@H]2OC)cc1 | 34.1
15 | CCOCCCNC(=O)C(NC(=O)Cc1cccs1)c1ccc(C)cc1 (stereo not given) | 54
16 | Cc1c(CN2CCc3[nH]cnc3C2C(=O)O)[nH]c2ccc(F)cc12 (stereo not given) | 1.56
17 | Cc1ccsc1[C@@H]1CCN(C(=O)CCc2nc3ccccc3[nH]2)C[C@H]1O | -27.5
18 | Cc1ccc(NC(=O)N2CCCC2)c(OCC2CCCO2)c1 (stereo not given) | -8.11
19 | CCOc1ccc(C(C)Nc2ncnc3c2CCNC3)cc1OCC (stereo not given) | 47.9
20 | Cn1cc(CN2CC[C@@H](NS(C)(=O)=O)[C@@H]2Cc2cccnc2)cn1 | 54.4
21 | OC1CCCN(Cc2ccc(F)c3cccnc23)C1 (stereo not given) | 54.4
22 | Cc1csc(C(C)(C)NCCNS(C)(=O)=O)n1 | -1.75
23 | CC(=O)N(Cc1noc(C)n1)C1CCN(Cc2cccc(C#N)c2)C1 (stereo not given) | -18
24 | Cc1ccc(C(=O)N2CCCN(C)c3ccc(F)cc32)o1 | 16.5
25 | COCCN1CCN(Cc2c(C)noc2C)Cc2cccnc21 | 36.9
26 | Cc1ccc(C(=O)NCCCN(C)S(C)(=O)=O)c(=O)[nH]1 | 40.4
27 | O=C(Cc1ccccn1)N1CCC2(CC1)CC(Oc1ccccn1)CO2 (stereo not given) | 14.2
28 | CCCN1CCN(C(=O)c2cnccn2)[C@H]2CS(=O)(=O)C[C@H]21 | 51.8

Row | Compound | INHIBITION [%]
29 | COc1ccc2c(ccn2CCC(=O)Nc2n[nH]c(CC(C)C)n2)c1 | 46.7
30 | CN(CC(=O)NC1(C)CCS(=O)(=O)C1)Cc1ccc(F)c(F)c1 (stereo not given) | 27.6
31 | CCN1CCC2(CC1)CC(NC(=O)c1c[nH]cn1)c1ccccc1O2 (stereo not given) | 44.8
32 | O=C(c1ccc[nH]1)N1CCCn2c(CNC3CCC3)nnc2C1 | 45.7
33 | CCOC1CC2(CCN(c3cnccn3)CC2)c2ccccc21 (stereo not given) | 37.9
34 | CC(C)Nc1ncnc2c1CCN(C(=O)CN(C)C)CC2 | 36.9
35 | Cc1cc(C)n(-c2ccc3nnc(C)n3n2)n1 | -14.9
36 | CC(C(=O)NCc1ccnc(N2CCN(C)CC2)c1)S(C)(=O)=O (stereo not given) | 23.333
37 | COc1ccc(Oc2nccnc2C2CCN(C(C)=O)CC2)cc1 | 58.1
38 | CC(C)NC(=O)c1cc2c(c3ccccc3n2C)n1C(=O)N(C)C | 36.9
39 | CC1CN(S(=O)(=O)c2ccc(C(=O)NCC(F)F)cc2)CCCO1 (stereo not given) | 49.2
40 | Cc1cc(C)n(C2CCCN(C(=O)c3cccc4c3OCO4)C2)n1 (stereo not given) | 23.7
41 | Cc1ccc2c(c1)nc1n2[C@@H](CNC(=O)c2ccccn2)COC1 | 57
42 | O=C(NC1CCN(C(=O)C2CCCCC2)C1)c1ccncc1Cl (stereo not given) | 14.1
43 | CCc1c(C)[nH]c(C(C)(N)CC)nc1=O (stereo not given) | 29.7
44 | O=C(NC1CCCC1)c1ccc(COCC(F)(F)F)o1 | 31.6
45 | O=C(c1cnc2c(c1)CCC2)N1CCCC(CO)(CC2CC2)C1 (stereo not given) | 68.4
46 | CC(C(=O)N1CCCCCC1)N1CCN(Cc2nccn2C)CC1 (stereo not given) | 37.4
47 | Cc1nc(C2CCCN2CCCS(=O)(=O)N(C)C)no1 (stereo not given) | 54.3
48 | COCC(=O)N1CCC2(CC1)CC(N1CCN(C)CC1)CO2 (stereo not given) | 39.3
49 | CN(C)C(=O)N1CCC2(CC1)CCN(Cc1ccccn1)C2=O | 20.5
50 | Cc1cccc2c1nc1n2[C@@H](CNC(=O)Cc2ccccc2)COC1 | -33.8
51 | CN(C)CC1CN(Cc2coc(-c3ccccc3)n2)CCO1 (stereo not given) | -3.2
52 | COc1ccc(CC2CN(C3CCSCC3)CCO2)cc1 (stereo not given) | 35.4
53 | Cc1cccc(CN2CC[C@@H]3O[C@@H](C(=O)N4CCN(C)CC4)C[C@@H]32)n1 | -5.25
54 | Cc1cc(S(=O)(=O)N2CCC(N3CCC(O)C3)CC2)c(Cl)cc1Cl (stereo not given) | 71.1
55 | N#CC1CCCN(S(=O)(=O)c2ccc(C(=O)NCC(F)F)cc2)C1 (stereo not given) | 49.2

Source: ChEMBL document CHEMBL4513216, “Probing the Open Global Health Chemical Diversity Library for Multistage-Active Starting Points for Next-Generation Antimalarials” (ACS Infect Dis, 2020)
